Compound activity from PubChem.
The list is not random: actives were taken first. Their share in the collection is about 22%.
CYP2C9 inhib – blocks human cytochrome P450 2C9. CYP2C9 Supersomes, luciferin-H conversion, luminescence. hit rate 20% among 96,000. P11712. inhibition, % at 5 µM;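 active = blocking of liver enzyme CYP2C9 beyond about 50% at 5 µM, limit read from the data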
Target sequence (P11712 whole entry, looked up): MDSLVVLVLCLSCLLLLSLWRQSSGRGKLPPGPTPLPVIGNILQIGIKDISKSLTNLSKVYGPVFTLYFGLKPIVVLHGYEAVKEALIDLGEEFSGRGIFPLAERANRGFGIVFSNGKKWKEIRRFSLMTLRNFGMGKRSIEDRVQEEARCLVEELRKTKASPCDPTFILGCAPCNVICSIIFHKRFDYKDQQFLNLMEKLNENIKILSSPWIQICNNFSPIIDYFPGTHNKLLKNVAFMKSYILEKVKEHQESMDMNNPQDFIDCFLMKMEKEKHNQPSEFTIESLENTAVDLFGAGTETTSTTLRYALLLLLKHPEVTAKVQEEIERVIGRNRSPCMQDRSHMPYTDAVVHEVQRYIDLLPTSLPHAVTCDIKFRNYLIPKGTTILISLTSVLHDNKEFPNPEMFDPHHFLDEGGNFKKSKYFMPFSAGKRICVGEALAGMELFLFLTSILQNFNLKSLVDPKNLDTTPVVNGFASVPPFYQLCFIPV
CYP2C19 act – activators of human cytochrome P450 2C19; recombinant CYP2C19, luciferin-H EGE luminescence; stronger effect = higher value; 0 = fully inhibited enzyme, 1 = untreated enzyme; activation factor at 5 µM; 96,000 tested, under 10 active;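 active = activation factor of at least 2 at 5 µM in the primary screen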;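 also: 0 = wells with 2.5 mM tranylcypromine and 1 = vehicle-only wells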
Measles CPE – protection of cells from measles virus; Measles virus-infected cells, CPE protection, absorbance; protection (pct of control), % at 4 µM; hit rate 1.5% among 140,000; in the data active = protection mostly above about 24%, no sharp cut-off; inactive = mostly below about 26%
CYP2C19 inh – blocks human cytochrome P450 2C19 | P33261 | inhibition, % at 5 µM | hit rate 21% among 96,000 | AID 778 | CYP2C19 Supersomes, luciferin-H EGE luminescence, 30 min;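 active = CYP2C19 inhibition above a set limit at 5 µM in the primary screen, cut at about 50% in these data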;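 also: plate controls were negative control wells for no effect and 2.5 mM tranylcypromine positive control for full effect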
CYP2C9 activ – activators of human CYP2C9; P11712; recombinant CYP2C9, luciferin-H conversion, luminescence; stronger effect = higher value; factor 1 = untreated enzyme, 0 = blocked; activation factor at 5 µM; hit rate 1.4% among 96,000;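 active = activation factor of 2 or more for CYP2C9 at a 5 µM dose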;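 also: 0 = sulfaphenazole-blocked wells and 1 = vehicle-only wells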
* = called active by the depositor; . = no result given.

SMILES | CYP2C9 inhib | CYP2C19 act | Measles CPE | CYP2C19 inh | CYP2C9 activ
COc1ccc(NC(=O)CN2c3cccc4cccc(c34)S2(=O)=O)cc1 | -184 | 0.8 | 11 | 18 | 2.8*
S=C(Nc1ccccc1)N1CCn2c1nc1ccccc12 | 9 | 1 | 8 | 5 | 0.9
Cc1nc2ncnn2c(C)c1CCC(=O)Nc1ccc(S(=O)(=O)N2CCCCCC2)cc1 | 69* | 0.7 | 8 | 27 | 0.3
Cn1c(=O)cc(-c2ccccc2)c2ccccc21 | 96* | 0.1 | 3 | 87* | 0
Cc1ccc(C(=O)CCC2CCCCC2=O)cc1 (configuration not stated) | 42 | 0.2 | 25 | 84* | 0.6
COC(=O)c1ccc2c(=O)n(NC(=O)C(c3ccccc3)c3ccccc3)c(=S)[nH]c2c1 | 62* | 1 | 6 | 1 | 0.4
CC1CCc2c(sc(NC(=O)c3ccc(-c4ccccc4[N+](=O)[O-])o3)c2C#N)C1 (configuration not stated) | 91* | 0.9 | 2 | 11 | 0.1
COc1ccc(C2N(c3cc(Cl)ccc3OC)C(=O)C3CCCN32)c(OC)c1 (configuration not stated) | -63 | 0.9 | 6 | 12 | 1.6
Cc1sc(NC(=O)C2C3CCC(O3)C2C(=O)O)nc1-c1ccc(CC(C)C)cc1 (configuration not stated) | . | . | 10 | . | .
CCOC(=O)c1sc(NC(=O)c2ccc(S(=O)(=O)N3CCCCC3)cc2)nc1-c1ccccc1 | . | . | 8 | . | .
CCc1ccc2c(c1)/C(=N/N(C)C(=S)NC)C(=O)N2 | 11 | 0.5 | 21 | 52* | 0.9
Cc1ccc(NC(=O)c2cc(N3C(=O)C=CC3=O)ccc2Cl)cc1C | . | . | 6 | . | .
Cn1c(-c2ccc(-c3ccccc3)cc2)c[nH]c1=S | 64* | 0.1 | 14 | 89* | 0.4
O=C1c2cccc(OCC(=O)N3CCCc4ccccc43)c2CCN1Cc1ccc(Br)cc1 | . | . | 5 | . | .
CCOC(=O)c1c(NC(=S)NC(=O)c2ccc(Cn3cc(Cl)cn3)o2)sc2c1CCCCC2 | 37 | 1 | 3 | 4 | 0.6
Cc1ccsc1C(=O)Nc1cccc(S(=O)(=O)N(C)C)c1 | . | . | 7 | . | .
COC(=O)c1cc(Br)c(=O)n(CC(C)C)c1 | 6 | 0.7 | 11 | 27 | 0.9
O=C(O)Cn1c(-c2cscn2)nc2ccccc21 | -17 | 1.2 | 24 | -18 | 1.2
CC(C)N(C(=O)CSc1nnnn1C1CCCC1)C(C)C | 28 | 0.2 | 5 | 81* | 0.7
COc1ccc(OCCCC(=O)Nc2ccc3c(c2)OCO3)cc1 | 68* | 0.6 | 10 | 41 | 0.3
Cc1cccc(C)c1Nc1nnc(SCC(=O)NCc2ccco2)s1 | 20 | 0.3 | 5 | 70* | 0.8
Cc1ccc(S(=O)(=O)N(CCO)c2cc3c(s2)CCCC3)cc1 | 9 | 0 | 5 | 99* | 0.9
O=C(CCC(=O)OCCCC(F)(F)C(F)(F)F)Nc1ccc(Cl)cc1Cl | 40 | 0.3 | 7 | 70* | 0.6
COC(=O)c1[nH]c2cccc(OC)c2c1NC(=O)CCN1CCC(C(N)=O)CC1 | -6 | 1.1 | 12 | -7 | 1.1
COc1ccc(NC(=O)C2=C(C)C(=O)OC23CCC(C)CC3)c(OC)c1 (configuration not stated) | 77* | 0.1 | 3 | 87* | 0.2
SMILES | CYP2C9 inhib | CYP2C19 act | Measles CPE | CYP2C19 inh | CYP2C9 activ
O=C(c1cncc(Br)c1)N1CCc2ccccc2C1 | 41 | 0.1 | 10 | 86* | 0.6
Cc1[nH]c2ccccc2c1/C=C/c1nc2ccccc2c(=O)n1-c1cccc([N+](=O)[O-])c1 | . | . | 12 | . | .
COC(=O)c1ccccc1NC(=O)CNc1cc(Cl)ccc1N1CCOCC1 | 94* | 0.2 | 4 | 84* | 0.1
O=C(COc1ccc(Cl)cc1)N1CCN(c2ccc([N+](=O)[O-])c(N3CCCCC3)c2)CC1 | 61* | 0 | 29 | 98* | 0.4
O=C(c1ccccc1)N(Cc1ccc(F)cc1)C1CCS(=O)(=O)C1 (configuration not stated) | 2 | 0.6 | 2 | 36 | 1
O=c1c(/C=N/O)coc2ccc3ccccc3c12 | -96 | 1 | 13 | 0 | 2*
CCCCN1C(=S)SC(C)(C)C1/[N+]([O-])=C/c1cccnc1 (configuration not stated) | 31 | 0.7 | 16 | 31 | 0.7
COCCOC(=O)c1[nH]c2c(c1C)C(=O)CC(c1ccco1)C2 (configuration not stated) | 72* | 0.5 | 1 | 47 | 0.3
COc1ccc(CSc2nnc(C)n2N)cc1Br | -1 | 0.6 | 10 | 38 | 1
NS(=O)(=O)c1ccc(NS(=O)(=O)c2cccs2)cc1 | 22 | 0.9 | 10 | 8 | 0.8
N#CCCCSC1=C(C#N)C(c2ccccc2Cl)CC(=O)N1 (configuration not stated) | 35 | 0.1 | 5 | 88* | 0.7
COc1ccc(C)cc1NC(=O)C(Sc1nnc(-c2ccncc2)n1-c1ccc(Cl)cc1)c1ccccc1 (configuration not stated) | . | . | 39 | . | .
COc1cc(N2CCOCC2)ncn1 | -22 | 1.2 | 35 | -19 | 1.2
CC(C)[C@H](NC(=O)Nc1ccc(Oc2ccccc2)cc1)C(=O)O | 29 | 1 | 8 | 0 | 0.7
Cc1oncc1C(=O)NC(C)C | 18 | 0.9 | 15 | 8 | 0.8
Cc1c(C(=O)OC(C)C)nnn1-c1nonc1N | . | . | 5 | . | .
Cc1cccc(C)c1NC(=S)N/N=C/c1ccc(OCCC(C)C)cc1 | 62* | 0.8 | 12 | 16 | 0.4
On1nnc2ccc3ccccc3c21 | . | . | 11 | . | .
O=C(O)c1ccc(NC(=S)Nc2ccccc2)cc1 | . | . | 5 | . | .
Cc1ccccc1NC(=O)C1CCCN(S(=O)(=O)c2cccc3cccnc23)C1 (configuration not stated) | -45 | 0.9 | 10 | 11 | 1.5
CCOc1ccccc1-c1nc(SCC(=O)O)n[nH]1 | -11 | 1.1 | 9 | -11 | 1.1
CC1=NN(C(=O)c2csc(C)c2)C(O)(C(F)(F)F)C1 (configuration not stated) | 20 | 0.6 | 11 | 44 | 0.8
Cc1ccccc1C(=O)NC(C)C(c1cccs1)N1CCOCC1 (configuration not stated) | 17 | 0.7 | 14 | 31 | 0.8
COc1ccc(C)cc1NC(=O)C(OC(=O)c1ccc(Cl)c(S(=O)(=O)N(C)c2ccccc2)c1)c1ccccc1 (configuration not stated) | . | . | 6 | . | .
COc1ccc(NC(=O)CN(c2ccccc2)S(=O)(=O)N(C)C)cc1OC | 39 | 0.8 | 7 | 21 | 0.6
SMILES | CYP2C9 inhib | CYP2C19 act | Measles CPE | CYP2C19 inh | CYP2C9 activ
C=CCc1cc(OC)ccc1OCCOCCC(C(=O)OCC)C(=O)OCC | . | . | 21* | . | .
Cc1nn(C)c(=O)n1-c1ccc(OCc2ccccc2)cc1 | 33 | 0.4 | 7 | 56* | 0.7
Cc1cc(NC(=O)CSc2c(C)[nH]c3ccccc23)no1 | -23 | 0.3 | 2 | 66* | 1.2
C=CCn1c(SCC(=O)c2ccc(NS(=O)(=O)c3ccccc3)cc2)nnc1-c1cccs1 | 97* | 0.4 | 9 | 58* | 0
COc1ccccc1-n1nnnc1SCC(=O)Nc1cc(C)on1 | -14 | 0.3 | 28 | 65* | 1.1
CCn1c(SCC(=O)Nc2ccc3c(c2)OCCO3)nnc1-c1cccs1 | 52* | 0.7 | 8 | 33 | 0.5
Cc1ccc(NC(=O)CCn2nc(C)cc2C)cc1 | -14 | 0.3 | 14 | 74* | 1.1
